Experimental data published in PubChem BioAssay (EPA / NIEHS).
Where “and” joins values, the source holds several entries; their conditions need not be identical. Equal values may be shown once. Inconclusive results are not listed. Some compounds were tested as several samples or in several runs, with calls that do not always agree. Calls of active or inactive are those of the source. The calls were made as follows, unless noted: active = hit-call score of the fitted dose curve at least 0.9, where 1 is the maximum; inactive = score below 0.9.

Tests used:
[1] = ACEA_ER_80hr: ACEA Biosciences xCELLigence Real-Time Cell Analysis on Estrogen Receptor Agonism for Proliferation (AID 2282667; active = hit-call score of the fitted dose curve at least 0.9, where 1 is the maximum); conditions: T47D proliferation, impedance (xCELLigence), 80 h
Method in brief: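 Impedance readout (RT-CES) of T47D proliferation at 80 h post-dose; gain of signal vs DMSO baseline. Compounds: 8 conc, 1:4 serial, top 100 uM final, ≤0.5% DMSO; biological duplicate.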

[2] = ATG_CRE_CIS: Attagene CIS-FACTORIAL HepG2 Assay for human cAMP Responsive Element (CRE) binding protein 3 (AID 2282926); conditions: HepG2 CRE cis-reporter, Attagene multiplexed mRNA; actives raise or lower the signal
Method in brief: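 Endogenous CRE-binding activity in HepG2 is reported through a cis-regulated transfected reporter. Following a day of exposure, mRNA levels are determined by reverse transcription PCR and fluorescent fragment analysis; fits run in both directions versus DMSO.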

[3] = target: CCAAT/enhancer-binding protein beta (Homo sapiens) (UniProt P17676); experiment: ATG_C_EBP_CIS: Attagene CIS-FACTORIAL HepG2 Assay for human CCAAT/Enhancer Binding Protein (C/EBP) beta (AID 2282927); conditions: HepG2 Attagene cis-factorial transcription factor reporter; actives raise or lower the signal
Method in brief: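 HepG2, transient MRTU transfection, 24 h treatment. RT-PCR plus CE fluorescence; DMSO negative control, bidirectional fit.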

[4] = ATG_CMV_CIS: Attagene CIS-FACTORIAL HepG2 Assay for human CMV (Internal Marker) (AID 2282928); conditions: HepG2 CMV promoter reporter, transcription factor profiling; actives raise or lower the signal;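 also: endpoint acts as a background internal control marker rather than a target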
Method in brief: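 Endogenous transcription factor activity read in HepG2 via transfected cis-promoter reporter units. After 24 h dosing, reporter mRNA measured by RT-PCR/capillary electrophoresis; gain or loss of signal fit relative to DMSO.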

[5] = ATG_DR4_LXR_CIS: Attagene CIS-FACTORIAL HepG2 Assay for human Liver X Receptor (LXR), DR4 submotif (AID 2282929); conditions: HepG2 Attagene DR4 cis-reporter, mRNA transcription; actives raise or lower the signal
Method in brief: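 Fluorescence intensity of labelled reporter cDNA fragments, separated by capillary electrophoresis, gives the signal. HepG2 cells bearing cis-regulated reporter constructs were treated 24 h; activity fitted bidirectionally relative to DMSO negative control.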

[6] = target: Aryl hydrocarbon receptor (Homo sapiens) (UniProt P35869); experiment: ATG_Ahr_CIS: Attagene CIS-FACTORIAL HepG2 Assay for human Aryl Hydrocarbon Receptor (Ahr) (AID 2282930); conditions: HepG2 AhR cis-factorial reporter transcription; actives raise or lower the signal
Method in brief: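 Endogenous factor activity is tracked through cis-promoter reporter units transfected into HepG2 cells. Transcript levels at 24 h are read by fluorescent RT-PCR and capillary electrophoresis, with activity in either direction scored relative to DMSO.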

[7] = ATG_AP_1_CIS: Attagene CIS-FACTORIAL HepG2 Assay for human Activator Protein 1 (AP-1) (AID 2282931); conditions: HepG2 Attagene cis-factorial AP-1 reporter mRNA; actives raise or lower the signal
Method in brief: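 Multiplexed HepG2 reporter assay, 24 h dosing. mRNA induction detected by RT-PCR plus capillary electrophoresis. Activity fitted in both directions against DMSO.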

[8] = ATG_AP_2_CIS: Attagene CIS-FACTORIAL HepG2 Assay for human Activator Protein 2 (AP-2) (AID 2282932); conditions: HepG2 AP-2 cis-reporter, Attagene transcription factor profiling; actives raise or lower the signal
Method in brief: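 Multiplexed mRNA reporter assay in HepG2: cis-regulated units report endogenous factor activity after 24 h treatment. Fluorescence from capillary electrophoresis of RT-PCR products gives the signal, with DMSO as baseline.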

[9] = ATG_BRE_CIS: Attagene CIS-FACTORIAL HepG2 Assay for human Bone Morphogenetic Protein (BMP) Response Element (BRE) (AID 2282933); conditions: HepG2 BMP response element reporter, Attagene transcription factor profiling; actives raise or lower the signal
Method in brief: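 Endogenous transcription factor activity read in transiently transfected HepG2 cells after 24 h chemical exposure. Bidirectional curve fitting against DMSO; readout is reporter transcript level by RT-PCR with capillary electrophoresis of labelled products.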

[10] = target: Retinoic acid receptor alpha (Homo sapiens) (UniProt P10276); experiment: ATG_DR5_RAR_CIS: Attagene CIS-FACTORIAL HepG2 Assay for human Retinoic Acid Receptor Alpha (RARE), DR5 submotif (AID 2282934); conditions: HepG2 Attagene cis-factorial RARE DR5 reporter, mRNA; actives raise or lower the signal;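 as to AC50: reporter responds to endogenous RAR alpha beta and gamma in HepG2 not RARA alone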
Method in brief: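 After 24 h of chemical exposure, transiently transfected HepG2 cells were lysed for total RNA; the DR5-regulated reporter transcript was quantified via RT-PCR and capillary electrophoresis, with activity fitted bidirectionally against DMSO.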

Measured: AC50

CCAAT/enhancer-binding protein beta (Homo sapiens), sequence (P17676 whole entry, looked up): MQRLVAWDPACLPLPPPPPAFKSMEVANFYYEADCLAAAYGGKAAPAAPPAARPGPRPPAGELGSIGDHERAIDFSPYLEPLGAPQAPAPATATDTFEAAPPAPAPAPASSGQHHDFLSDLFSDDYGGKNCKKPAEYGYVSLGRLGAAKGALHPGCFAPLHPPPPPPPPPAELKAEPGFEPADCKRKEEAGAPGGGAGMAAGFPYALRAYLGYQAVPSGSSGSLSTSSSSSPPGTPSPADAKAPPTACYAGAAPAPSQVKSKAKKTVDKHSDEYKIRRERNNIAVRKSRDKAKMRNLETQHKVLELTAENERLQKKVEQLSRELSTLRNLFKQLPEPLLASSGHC
Aryl hydrocarbon receptor (Homo sapiens), sequence (P35869 whole entry, looked up): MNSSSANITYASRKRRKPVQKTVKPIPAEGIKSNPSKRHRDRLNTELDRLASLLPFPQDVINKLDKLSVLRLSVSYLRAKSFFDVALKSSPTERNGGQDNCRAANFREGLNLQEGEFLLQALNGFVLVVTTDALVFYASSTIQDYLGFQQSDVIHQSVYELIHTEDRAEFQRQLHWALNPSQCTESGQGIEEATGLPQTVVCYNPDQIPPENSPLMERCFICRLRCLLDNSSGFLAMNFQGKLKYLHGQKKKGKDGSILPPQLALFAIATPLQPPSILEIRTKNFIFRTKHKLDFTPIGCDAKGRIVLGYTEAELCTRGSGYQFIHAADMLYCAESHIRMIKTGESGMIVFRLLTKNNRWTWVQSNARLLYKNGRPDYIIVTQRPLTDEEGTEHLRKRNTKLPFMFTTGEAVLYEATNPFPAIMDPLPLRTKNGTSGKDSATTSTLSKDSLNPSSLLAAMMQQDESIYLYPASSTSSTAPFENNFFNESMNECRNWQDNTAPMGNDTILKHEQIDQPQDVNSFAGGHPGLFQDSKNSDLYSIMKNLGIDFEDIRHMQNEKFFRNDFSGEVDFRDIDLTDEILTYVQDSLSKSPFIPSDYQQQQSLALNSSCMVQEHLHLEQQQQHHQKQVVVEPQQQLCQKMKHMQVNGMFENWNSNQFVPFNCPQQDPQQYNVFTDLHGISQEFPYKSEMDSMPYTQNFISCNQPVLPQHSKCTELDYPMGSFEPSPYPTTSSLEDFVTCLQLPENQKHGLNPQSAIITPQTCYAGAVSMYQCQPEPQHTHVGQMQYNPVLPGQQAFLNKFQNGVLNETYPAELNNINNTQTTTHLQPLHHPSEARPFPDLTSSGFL
Retinoic acid receptor alpha (Homo sapiens), sequence (P10276 whole entry, looked up): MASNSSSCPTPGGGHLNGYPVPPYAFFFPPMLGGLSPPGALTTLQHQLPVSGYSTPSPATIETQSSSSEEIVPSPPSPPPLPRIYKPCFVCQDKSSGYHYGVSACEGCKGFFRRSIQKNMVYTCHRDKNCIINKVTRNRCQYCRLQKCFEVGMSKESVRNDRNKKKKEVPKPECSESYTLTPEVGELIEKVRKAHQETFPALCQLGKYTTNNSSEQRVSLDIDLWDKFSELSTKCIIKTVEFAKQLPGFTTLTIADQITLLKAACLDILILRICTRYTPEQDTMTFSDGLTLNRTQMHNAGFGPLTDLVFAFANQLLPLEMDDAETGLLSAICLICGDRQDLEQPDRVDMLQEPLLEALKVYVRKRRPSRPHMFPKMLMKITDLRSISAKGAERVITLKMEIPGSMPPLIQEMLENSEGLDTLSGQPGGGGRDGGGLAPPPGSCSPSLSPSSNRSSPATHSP

O=S(=O)(OCCOC(F)(F)F)C(F)(F)F
active: [6] 101 µM
inactive: [1] | [2] | [3] | [4] | [5] | [6] | [7] | [8] | [9] | [10]

Nc1cc(Cl)c(N)c(Cl)c1
active: [1] 13.5 µM | [6] 6.21 µM
inactive: all other assays above

N=C(N)C(F)(F)C(F)(F)C(F)(F)C(F)(F)C(F)(F)C(F)(F)C(F)(F)F
active: [3] 111 µM | [5] 211 µM | [7] 150 µM
inactive: all other assays above

OCCCC(F)(F)C(F)(F)C(F)(F)F
inactive: all assays above

CCCCOCCOCCOC(=O)CCCCC(=O)OCCOCCOCCCC
inactive: all assays above

Cc1cccc(N(C)C)c1
inactive: all assays above

OC[C@@H](O)[C@@H](O)[C@H](O)[C@@H](O)CO
inactive: all assays above

Oc1ccc(Nc2ccccc2)cc1
active: [4] 41.8 µM
inactive: all other assays above

O=S(=O)(OCC(F)F)C(F)(F)F
inactive: all assays above

FC1CC(F)(F)C(F)(F)C1(F)F (stereo not given)
inactive: all assays above

OCCCC(F)(F)C(F)(F)C(F)(F)C(F)(F)C(F)(F)C(F)(F)C(F)(F)F
active: [2] 51.4 µM | [8] 75.5 µM
inactive: [1] | [2] | [3] | [4] | [6] | [7] | [8] | [9] | [10]

FC(F)(F)C(F)(F)C(F)(F)C(F)(F)C(F)(F)C(F)(F)C(F)(F)Br
inactive: all assays above

CCN(CC)c1ccc2c(C)cc(=O)oc2c1
active: [2] 30.7 µM | [4] 26.5 µM | [9] 143 µM
inactive: all other assays above

c1ccc(-c2ccccc2-c2ccccc2)cc1
active: [1] 0.534 µM | [4] 29.8 µM | [5] 27.7 µM | [7] 58.7 µM
inactive: all other assays above

FC(F)(I)C(F)(F)C(F)(F)C(F)(F)I
active: [1] 0.312 µM
inactive: all other assays above

O=C(O)C(F)(F)C(F)(F)C(F)(F)F
inactive: all assays above

CC(CCl)OP(=O)(OC(C)CCl)OC(C)CCl (stereo not given)
inactive: all assays above

FC(F)(F)C(F)(F)C(F)(F)C(F)(F)C(F)(F)C(F)(F)CC1CO1 (stereo not given)
inactive: all assays above

O=S(=O)(O)c1ccc2ccccc2c1
active: [6] 42.7 µM and 40.3 µM
not listed: [10]
inactive: all other assays above

FC(F)(F)C(F)(F)C(F)(F)C(F)(F)CCI
inactive: [1] | [2] | [3] | [4] | [5] | [6] | [7] | [8] | [9] | [10]
active: [6] 43.5 µM

O=C(O)C(F)(F)C(F)(F)OC(F)(F)F
inactive: all assays above

COC(OC(C)=O)c1ccccc1 (stereo not given)
inactive: all assays above

FC(F)(F)C(F)(F)C(F)(F)C(F)(F)C(F)(F)C(F)(F)C(F)(F)I
inactive: all assays above

O=C(O)C(F)(F)C(F)(F)C(F)(F)C(F)(F)C(F)(F)C(F)(F)C(F)(F)C(F)(F)Cl
inactive: [1] | [2] | [3] | [4] | [6] | [7] | [8] | [9] | [10]
active: [2] 50 µM | [5] 39.1 µM and 34.7 µM | [8] 83.2 µM

FC(F)(F)C(F)(F)CNCC(F)(F)C(F)(F)F
inactive: all assays above

O=C(CC(=O)C(F)(F)C(F)(F)F)C(F)(F)F
active: [7] 150 µM
inactive: [1] | [2] | [3] | [4] | [5] | [6] | [7] | [8] | [9] | [10]

O=C(O)C(F)(OC(F)(F)C(F)(OC(F)(F)C(F)(OC(F)(F)C(F)(F)C(F)(F)F)C(F)(F)F)C(F)(F)F)C(F)(F)F (stereo not given)
inactive: all assays above

C=CC(F)(F)C(F)(F)C(F)(F)C(F)(F)C(F)(F)C(F)(F)C(F)(F)C(F)(F)C=C
inactive: all assays above

C=CC(=O)OCC(F)(F)C(F)(F)C(F)(F)C(F)(F)C(F)(F)C(F)(F)C(F)(F)F
active: [10] 12.1 µM
inactive: all other assays above

O=C(O)C(F)(F)C(F)(F)C(F)(F)C(F)(F)C(F)(F)C(F)(F)C(F)(F)C(F)(F)C(F)(F)C(F)(F)C(F)(F)C(F)(F)F
inactive: all assays above

C=C(C)C(=O)OCCC(F)(F)C(F)(F)C(F)(F)C(F)(F)C(F)(C(F)(F)F)C(F)(F)F
inactive: all assays above

CCCCCCOC(=O)c1ccccc1
active: [6] 50.4 µM
inactive: all other assays above

O=C(O)C(F)(F)C(F)(F)C(F)(F)C(F)(F)C(F)(F)C(F)(F)C(F)(F)C(F)(F)C(F)(F)C(F)F
active: [1] 18.8 µM | [7] 26.6 µM
inactive: all other assays above

Cc1cc(C)cc(O)c1
inactive: all assays above

O=C(O)C(F)(F)C(F)(F)C(F)F
inactive: all assays above

FC(F)(F)C(F)(F)C(F)(F)C(F)(F)C(F)(F)CCI
active: [4] 97.7 µM | [6] 32.1 µM | [7] 59.9 µM
inactive: all other assays above

OCC(F)(F)C(F)(F)C(F)(F)F
inactive: all assays above

CCCCC(CC)COP(=O)(O)OCC(CC)CCCC (stereo not given)
active: [5] 42 µM | [7] 60.6 µM
inactive: all other assays above

Nc1ccc(Oc2cccc(Oc3ccc(N)cc3)c2)cc1
active: [2] 145 µM | [4] 45.1 µM | [5] 25.4 µM
inactive: all other assays above

CC(C)c1ccccc1N
inactive: all assays above

CN(C)Cc1ccccc1O
active: [1] 4.58 µM
inactive: all other assays above

CCN(Cc1cccc(S(=O)(=O)O)c1)c1ccc(C(=C2C=CC(=[N+](CC)Cc3cccc(S(=O)(=O)O)c3)C=C2)c2ccc(O)cc2S(=O)(=O)[O-])cc1
active: [6] 33 µM
inactive: all other assays above

O=C(O)C=C(C(F)(F)F)C(F)(F)F
inactive: all assays above

[Co]
inactive: all assays above
